Source: PubChem BioAssay
Sampled rows, rich in hits. Any-hit rate of the full collection: about 3.4%.
TEAD-YAP block: TEAD-YAP interaction inhibition; AID 1259422; hit rate 1.4% among 640,000; HEK-TIYL cells, TEAD-Gal4/YAP UAS-luciferase luminescence; inhibition, % at 9.12 µM; in the data active = inhibition above about 32%;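 also: 0% = median of test compound wells and 100% = reference inhibitor wells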
FBW7 act: activators of human E3 ligase FBW7; AlphaScreen FBW7–phospho-cyclin E peptide binding, activator screen; normalized activity (activation), % at 26.1 µM; hit rate 0.13% among 650,000; AID 1259310; in the data active = normalized activity above about 1.9%;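 also: purified mutant Fbw7 with reduced substrate affinity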
GPR151 activ: human GPR151 activation; activation, % at 11.2 µM; AID 1508602; hit rate 1% among 650,000; PathHunter beta-arrestin GPR151 cells, luminescence; in the data active = activation above about 4.9%;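 also: 0% = median of compound wells and 100% = cells with positive control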
Target sequence (Q8TDV0 whole entry, looked up): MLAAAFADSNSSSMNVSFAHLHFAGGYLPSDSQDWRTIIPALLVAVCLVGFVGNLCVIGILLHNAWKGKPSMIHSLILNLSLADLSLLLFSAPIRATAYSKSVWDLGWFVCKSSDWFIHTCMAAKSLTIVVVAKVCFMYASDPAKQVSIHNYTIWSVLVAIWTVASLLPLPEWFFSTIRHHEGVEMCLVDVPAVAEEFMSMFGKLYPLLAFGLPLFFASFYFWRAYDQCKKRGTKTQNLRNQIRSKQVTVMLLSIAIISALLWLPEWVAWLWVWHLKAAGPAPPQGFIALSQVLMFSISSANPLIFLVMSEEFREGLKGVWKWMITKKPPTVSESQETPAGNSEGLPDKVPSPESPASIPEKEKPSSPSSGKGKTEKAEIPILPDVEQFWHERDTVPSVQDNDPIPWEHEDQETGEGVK
MITF inh: inhibitors of human MITF; O75030; AlphaScreen MITF homodimerization, bead proximity signal; inhibition, % at 2.6 µM; hit rate 0.91% among 650,000; AID 1259374; in the data active = inhibition above about 50%;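 also: 0% = vehicle wells with protein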
GPR151 conf act: human GPR151 activation, confirmation screen | shares compounds with GPR151 activ | GPR151 PathHunter beta-arrestin cells, luminescence, 90 min; % of EA-reagent control over plate median | activation, % at 11.2 µM | 6,700 tested, under 10 active;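 active = mean percent activation across replicates above the confirmation screen cutoff of 4.91%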
GPR119 counter: activates human GPR119 in a GPR151 counter-screen; shares compounds with GPR151 activ; GPR119 PathHunter beta-arrestin cells, luminescence, 90 min; 0 = compound-well median, 100 = enzyme-acceptor control; activation, % at 11.2 µM; hit rate 0.3% among 6,700;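 active = mean percent activation in the counterscreen above 29.09%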;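 also: counterscreen on off-target GPR119 to flag nonselective hits from the GPR151 activator screen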
An asterisk follows results filed as active; . = no result shown.

SMILES	TEAD-YAP block	FBW7 act	GPR151 activ	MITF inh	GPR151 conf act	GPR119 counter
Cn1c(N)c(C(=O)COC(=O)C2CCC(=O)N2)c(=O)n(C)c1=O (stereo unspecified)	-0.5	0.8	0.3	7.3	.	.
CC(C)Oc1ccc(Br)cc1C(=O)N/N=C/c1ccc(O)cc1	2.9	-0.1	0.2	-3.1	.	.
FC(F)(F)C(F)(F)c1nnc2c3ccccc3c(N3CCOCC3)nn12	-9.3	-0.1	0.0	14.2	.	.
CC1CN(CC(=O)NCc2cnc3ccccn23)Cc2ccccc2O1 (stereo unspecified)	-1.3	-0.2	0.5	-10.8	.	.
COc1ccc(C(=O)Nc2cccc(C(=O)N3CCCC3)c2)cc1	-1.8	0.2	39.4*	9.6	1.6	6.5
CCOc1ccc(NC(=O)COc2ccc(C3C(C#N)=C(N)Oc4n[nH]c(C)c43)cc2)cc1 (stereo unspecified)	-6.5	-0.2	0.3	-2.0	.	.
CCOCCOC(=O)C1=C(C)NC2=C(C(=O)CC(c3ccc(Cl)cc3)C2)C1c1ccc(Cl)cc1 (stereo unspecified)	17.4	0.4	7.4*	-1.2	-1.2	-3.9
COc1cccc(C2CC(=O)N3CN(c4ccccc4)CSC3=C2C#N)c1 (stereo unspecified)	-1.5	0.0	-0.3	7.8	.	.
CCOc1ccc(S(=O)(=O)Nc2cccc(-c3ccc4nncn4n3)c2)cc1	39.4*	0.1	9.8*	14.0	1.1	11.3
O=C(Nc1ccc([N+](=O)[O-])cn1)C1CCCCC1	-3.7	0.1	9.2*	12.1	-0.6	-9.6
Cc1ccc2oc(-c3cccc(NC(=S)NC(=O)c4ccc(Cl)cc4)c3C)nc2c1	-32.3	0.2	5.3*	2.1	0.3	4.3
CCC(CC)C(=O)Nc1ccc(S(=O)(=O)Nc2ccc(C)cc2)cc1	9.1	-0.2	1.2	-6.4	.	.
COc1ccc(CN2CCN(C(=O)c3ccccc3OC)CC2)cc1OCc1ccccc1	1.8	0.1	-2.0	40.7	.	.
CCc1ccc(CN(C)c2nc3nonc3nc2NCCCOC)nc1	-0.9	0.3	-0.9	6.5	.	.
COc1cc(NC(=O)c2cccc(-c3cccc(C(C)=O)c3)c2)cc(OC)c1OC	29.9	0.0	3.1	-1.9	.	.
Cc1csc(SCC(=O)Nc2ccccn2)n1	-3.4	0.0	6.2*	2.0	-0.8	-11.7
Cc1ccc(C)c(Cc2c(C)nc3c(C(=O)NCc4ccc(Cl)cc4)cnn3c2C)c1	-2.2	0.0	-0.1	-1.8	.	.
COc1ccccc1-c1cc(NC(=NCc2ccco2)SC)n[nH]1	50.4*	-0.2	6.4*	9.3	1.1	1.1
c1ccn2cc(CSc3nncn4c3cc3sccc34)nc2c1	-13.0	-0.8	-1.2	0.1	.	.
CCOc1cccc(C2CC(c3cccc(Br)c3)=NC(c3ccc(OC)c(Br)c3)N2)c1O (stereo unspecified)	-20.7	0.1	-1.1	3.1	.	.
CCOC(=O)c1ccc(N2C(=O)c3ccc(C(=O)Oc4cccc([N+](=O)[O-])c4)cc3C2=O)cc1	-2.5	-0.1	-0.7	12.7	.	.
COc1cc(Nc2nc(SCC(=O)c3ccccc3)nc3ccccc23)cc(OC)c1	3.6	-0.1	6.9*	-2.9	1.3	16.3
CCOC(=O)c1ccc(NC(=O)CC2COc3ccccc3O2)cc1 (stereo unspecified)	7.9	-0.1	5.8*	5.6	0.7	1.1
COC(=O)c1cc(NS(=O)(=O)c2ccc3ccccc3c2)ccc1Cl	3.0	0.3	5.0*	0.6	0.4	4.3
COc1ccc(N2C(=O)NC3CC2(C)Oc2c(OC)cccc23)cc1 (stereo unspecified)	9.9	0.0	0.5	4.0	.	.
SMILES	TEAD-YAP block	FBW7 act	GPR151 activ	MITF inh	GPR151 conf act	GPR119 counter
CC1=C(C#N)c2nc(N)c(C#N)c(C)c2/C1=C\c1cccs1	-6.6	0.0	5.4*	-1.9	0.8	-0.7
N#C/C(=C\Nc1ccc(S(=O)(=O)NC(N)=O)cc1)c1nc(-c2ccccc2)cs1	-0.7	-0.1	-1.1	10.2	.	.
COc1ccc(C(=O)Nc2cc(C)ccc2O)c(OC)c1	-51.6	0.1	1.3	5.8	.	.
CCN(Cc1ccccc1)C(=O)Cn1c(=O)n(-c2ccc(OC)cc2)c(=O)c2ccccc21	11.4	0.0	7.9*	1.6	0.7	-1.4
CC(C)c1ccc(NS(=O)(=O)c2ccc3[nH]cc(C(=O)N4CCCC4)c(=O)c3c2)cc1	-5.2	0.5	9.7*	49.4	1.5	3.9
COc1ccc(NC(=O)C(C)NS(=O)(=O)c2ccc(C)cc2)cc1OC (stereo unspecified)	1.4	0.0	12.7*	20.7	0.1	5.2
